Laboratory results published in publication PMC5540273 (PLoS ONE, 2017).

Tests used:
Settings in all cases: concentration: 1 μM,replicates: in singlicate; n = 1
[1] = test system: LCK
[2] = test system: LIMK1
[3] = test system: LIMK2
[4] = test system: T1, LKB1
T1 construct: gene STK11

[5] = test system: T2, LOK
T2 construct: gene STK10

[6] = test system: LRRK2
[7] = test system: LTK
[8] = test system: LYN
[9] = test system: T3, LZK
T3 construct: gene MAP3K13

[10] = test system: MAK
[11] = test system: MAP3K15
[12] = test system: MAP3K1
[13] = test system: MAP3K2
[14] = test system: MAP3K3
[15] = test system: MAP3K4
[16] = test system: MAP4K2
[17] = test system: MAP4K3
[18] = test system: MAP4K4
[19] = test system: MAP4K5
[20] = test system: MAPKAPK2
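Note: KINOMEscan kinase panel screen.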

SMILES	%Inh [1] [%]	%Inh [2] [%]	%Inh [3] [%]	%Inh [4] [%]	%Inh [5] [%]	%Inh [6] [%]	%Inh [7] [%]	%Inh [8] [%]	%Inh [9] [%]	%Inh [10] [%]	%Inh [11] [%]	%Inh [12] [%]	%Inh [13] [%]	%Inh [14] [%]	%Inh [15] [%]	%Inh [16] [%]	%Inh [17] [%]	%Inh [18] [%]	%Inh [19] [%]	%Inh [20] [%]
CN(c1cccc(CNc2nc(Nc3ccc4c(c3)CC(=O)N4)ncc2C(F)(F)F)c1)S(C)(=O)=O	42	0	0	5	0	18	60	18	0	0	0	0	44	11	3	0	18	34	0	0
CSc1nccc(-c2c(-c3ccc(F)cc3)ncn2CCCN2CCOCC2)n1.Cl [SB-217146]	0	3	0	0	8	0	4	0	0	0	0	0	23	1	0	0	0	0	0	0
Cn1ccc2ncnc(Oc3ccc(NC(=O)Nc4cnn(C(C)(C)C)c4)c(Cl)c3)c21	71	1	8	9	99.9	0	12	71	0	0	0	7	0	9	1	4	0	52	0	7
COc1cccc(CNC(=O)NC2CCN(c3ccnc(Nc4cc(OC)c(OC)c(OC)c4)n3)C2)c1 (stereo not drawn) [GSK1379765]	34	9	82	0	49	0	78	0	32	31	0	10	0	0	0	0	1	1	3	46
O=C(Nc1ccccc1)c1cccc(Oc2ccc3nccn3n2)c1	13	12	23	0	7	0	20	4	0	32	0	10	0	0	20	2	0	0	0	0
O=C(NCC1CC1)c1ccc(-c2cc(C(=O)NC3CC3)ccc2F)cc1 [GW810445]	0	0	0	68	5	71	28	0	0	0	0	0	0	0	0	0	0	0	0	0
Cn1cc(-c2cccc3c(N)c(C(N)=O)nnc23)cn1	5	2	7	0	15	57	29	12	0	0	7	29	14	30	95	0	8	22	14	0
CC(=O)Nc1nc2cnc(Nc3cc(NC(=O)c4cccc(CC(C)(C)C#N)c4)ccc3C)nc2s1	72	0	2	1	55	9	2	58	15	0	22	13	0	36	0	0	0	7	0	0
C[C@@H](Oc1cc(-n2cnc3cc(-c4ccncc4)ccc32)sc1C(N)=O)c1ccccc1Cl [GSK479719]	54	31	0	0	99.8	4	0	0	0	0	18	91.9	10	1	13	24	65	13	85	0
